From PubChem BioAssay AID1259420 (Broad Institute, 2018) come the findings set out here.

This test is described as follows: T. gondii intracellular growth, IFN-gamma absent, dose response, cell-based (AID 1259420).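 Further: host cells were HeLa; final incubation lasted 72 hours.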 Particulars: Toxoplasma gondii growth in host cells, no IFN-gamma.

Where “and” joins values, the source holds several entries; their conditions need not be identical. Identical values can stand only once. Hit rate of the full screen: of about 1,000 compounds, about 250 (25%) were called active. About 31% were inconclusive and are not listed. These entries were drawn from the full list. Measured potencies and affinities stand elsewhere. Values without a mark were called inactive. How the calls were made is not given here.

Turning to `Cc1ccccc1S(=O)(=O)N1CCCCN2[C@H](CO)[C@H](c3ccc(C#CCN(C)C)cc3)[C@@H]2C1`, where the note is “at 19.5 µM unless noted”, the max activity was -9.35% [at 10 µM].

As to `Cc1ccccc1-c1ccc(C2[C@@H]3CN(C(=O)C4CCOCC4)C[C@H]2N3)cc1` (stereo partly drawn), the max activity (at 0.6 µM) is -10.3% and the max activity (at 5 µM) is -5.78%.

As for `C1=C(c2ccccc2)CC(c2ccccc2)=NN=C1c1ccccc1`, the max activity (at 19.5 µM unless noted) was -9.17% [at 10 µM].

As to `O=S(=O)(c1ccccc1)N1CCCCN2[C@H](C1)[C@@H](c1ccc(C#CC3CCCC3)cc1)[C@@H]2CO`, for the setting “at 19.5 µM unless noted”, the max activity is 22.5%.

Regarding `COc1cccc(S(=O)(=O)N2CCCCN3[C@H](CO)[C@@H](c4ccc(C#CCC(C)C)cc4)[C@@H]3C2)c1`, the max activity (at 19.5 µM unless noted) was -24.9% [at 0.038 µM].

In the case of `COc1cccc(S(=O)(=O)N2CCCCN3[C@H](C2)[C@@H](c2ccc(C#CCC(C)C)cc2)[C@@H]3CO)c1`, under “at 19.5 µM unless noted”, the max activity is -34.5% and -29.4%.

For `COc1cccc(S(=O)(=O)N2CCCCN3[C@H](CO)[C@H](c4ccc(C#CCC(C)C)cc4)[C@@H]3C2)c1`, the max activity (at 0.038 µM) was -25.2% and the max activity (at 19.5 µM) was -36.4%.

In the case of `O=S(=O)(c1ccccc1)N1CCCCN2[C@@H](CO)[C@@H](c3ccc(C#CC4CCCC4)cc3)[C@@H]2C1`, the max activity (at 19.5 µM unless noted) was 18.8% [at 10 µM].

Consider `O=S(=O)(c1ccccc1)N1CCCCN2[C@H](CO)[C@@H](c3ccc(C#CC4CCCC4)cc3)[C@@H]2C1`, for which the max activity (at 19.5 µM unless noted) is 39.2%.

On to `COc1cccc(S(=O)(=O)N2CCCCN3[C@@H](CO)[C@H](c4ccc(C#CCC(C)C)cc4)[C@@H]3C2)c1`, for which, for the setting “at 19.5 µM unless noted”, the max activity was -27.2% [at 0.3 µM].

On to `CNCCCC12CCC(c3ccccc31)c1ccccc12`, for which, under “at 19.5 µM unless noted”, the max activity was 17.3%.

With `CCC(=O)N1CC(=O)N2[C@H](C1)[C@H](c1ccc(C#CCC(C)C)cc1)[C@@H]2CO`, the max activity (at 19.5 µM unless noted) was -9.55% [at 5 µM].

As to `O=C(NC1CCCC1)N1CC(=O)N2[C@H](CO)[C@H](c3ccc(C4=CCCCC4)cc3)[C@@H]2C1`, the max activity (at 19.5 µM unless noted) was 10.5% [at 0.6 µM].

Regarding `CS(=O)(=O)N1CC(=O)N2[C@H](CO)[C@@H](c3ccc(C#CCC4CCCC4)cc3)[C@H]2C1`, the max activity (at 19.5 µM unless noted) was 17.7% [at 21 µM].

For `COC(=O)C[C@H]1CC[C@@H]2[C@@H](COc3ccc(NC(=O)Nc4cccc(C#N)c4)cc3C(=O)N2C)O1`, under “at 19.5 µM unless noted”, the max activity was 32.3% and 6.8%.

Take `CC=Cc1ccc2n(c1=O)C[C@H]1[C@H](CO)[C@@H](C(=O)Nc3ccc(-c4ccccc4)cc3)[C@@H]2N1C(=O)CC` (mixture of isomers): for the setting “at 19.5 µM unless noted”, the max activity was -8.34%.

With `CC(=O)NC1=NN(C(C)=O)C(C)(c2ccccc2)S1` (stereo not drawn), the max activity (at 19.5 µM unless noted) is 5.61% [at 0.16 µM].

`COc1ccccc1C#Cc1ccc([C@H]2[C@H](CO)N3CCCCN(C(=O)C4CCC4)C[C@@H]23)cc1`: the max activity reads like this: (at 10 µM) 11.5%; (at 19.5 µM) -7.69%.

Turning to `CN(C)CCNC(=O)c1ccc2onc(-c3coc(C4CC4)n3)c2c1`, the max activity (at 19.5 µM unless noted) was 24.6%.

`COc1ccccc1Cn1ncc2c1CCCC2NC(=O)c1cc(-c2cccs2)no1` (stereo not drawn): the max activity (at 19.5 µM unless noted) was 11.7% [at 1.2 µM].

As for `O=C(C1CCOCC1)N1CC(=O)N2[C@H](C1)[C@@H](c1ccc(/C=C/c3ccccc3)cc1)[C@@H]2CO`, the max activity (at 19.5 µM unless noted) is 10.5% [at 0.6 µM].

In the case of `O=C(C1CCC1)N1CC(=O)N2[C@H](CO)[C@H](c3ccc(Br)cc3)[C@H]2C1`, the max activity (at 19.5 µM unless noted) is -11.4% [at 10 µM].

On to `Cc1nc(Cn2cnc(-c3nc(C(=O)NCc4cc(F)cc(F)c4)c4ccccn34)c2)cs1`, for which the max activity (at 19.5 µM unless noted) was 15.4%.

As for `COC(=O)c1sccc1S(=O)(=O)N[C@@H]1CC[C@@H](N)C1`, the max activity (at 19.5 µM unless noted) was -5.2%.

`CN(c1ccccc1)c1ccc2ccc(C(=O)N3CCCC3)cn12`: the max activity (at 19.5 µM unless noted) is -21% [at 0.16 µM].

Turning to `O=C(c1ccc(F)cc1)N1c2ccccc2Sc2ccc(C(F)(F)F)cc21`, under “at 19.5 µM unless noted”, the max activity is 12.1% [at 10 µM].

Take `O=C(NC1CCCC1)N1CCCCN2[C@@H](CO)[C@@H](c3ccc(-c4cccnc4)cc3)[C@@H]2C1`: the max activity (at 19.5 µM unless noted) was -13.7% [at 2.6 µM].

Consider `CCc1ccc(S(=O)(=O)N2CCC3(CCC(C(=O)N4CCCC4)O3)CC2)cc1` (stereo not drawn), for which the max activity (at 19.5 µM unless noted) is -11.2% [at 1.2 µM].

Consider `CN1C(=O)c2cc(NC(=O)Cc3cccs3)ccc2OC[C@@H]2O[C@H](CC(=O)N[C@@H]3CCN(Cc4ccccc4)C3)CC[C@@H]21`, for which the max activity (at 19.5 µM unless noted) was 32%.

Turning to `CN1C(=O)c2cc(NC(=O)Cc3cccs3)ccc2OC[C@@H]2O[C@H](CC(=O)N[C@H]3CCN(Cc4ccccc4)C3)CC[C@@H]21`, the max activity (at 19.5 µM unless noted) was 35.3% and 9.67%.

For `CN1C(=O)c2cc(NC(=O)Cc3cccs3)ccc2OC[C@@H]2O[C@H](CC(=O)NCC3CCCCC3)CC[C@@H]21`, under “at 19.5 µM unless noted”, the max activity is 9.14% [at 0.6 µM].

Consider `COc1cccc(C(=O)Nc2ccc3c(c2)C(=O)N(C)[C@@H]2CC[C@H](CC(=O)N[C@H](C)c4ccccc4)O[C@@H]2CO3)c1`, for which the max activity (at 19.5 µM unless noted) was -19.3% [at 1.2 µM].

As to `Cc1ccccc1-c1ccc([C@H]2[C@H](CO)N3CCCCN(S(=O)(=O)Cc4ccccc4)C[C@@H]23)cc1`, for the setting “at 19.5 µM unless noted”, the max activity was 27%.

As to `O=C(NCC1CC1)C1CN(C(=O)c2ccoc2)CC12CCOCC2` (stereo not drawn), the max activity (at 19.5 µM unless noted) is 10.2% [at 0.16 µM].

Turning to `CS(=O)(=O)N1CC(=O)N2[C@H](C1)[C@@H](c1ccc(C#CCC3CCCC3)cc1)[C@@H]2CO`, the max activity (at 19.5 µM unless noted) is 17.8% [at 0.3 µM].

`Cc1ccccc1S(=O)(=O)N1CC[C@H]2[C@H](CO)Nc3ccc(-c4ccc(F)cc4)cc3[C@H]21`: where the note is “at 19.5 µM unless noted”, the max activity was -15.5% [at 5 µM].

With `CC(C)CNC(=O)C1Cn2ccnc2C2(CCN(c3ncccn3)CC2)O1` (stereo not drawn), the max activity (at 19.5 µM unless noted) was -6.18%.

In the case of `Fc1cccc(CN2CCC3(CC2)CC(OCC2CC2)CO3)c1` (stereo not drawn), where the note is “at 19.5 µM unless noted”, the max activity was -29.4% [at 10 µM].

As for `COc1cccc(-c2nn(CC3CC3)c3c2[C@@H]2CN(C(=O)c4ccccc4)C[C@@H]2C3)c1`, the max activity (at 19.5 µM unless noted) was 29.4%.

On to `O=C(Cc1cccnc1)N1CC(=O)N2[C@H](CO)[C@@H](c3ccc(/C=C/c4ccccc4)cc3)[C@@H]2C1`, for which the max activity (at 19.5 µM unless noted) was 14.8%.

On to `O=C(Cc1cccnc1)N1CC(=O)N2[C@H](CO)[C@@H](c3ccc(/C=C/c4ccccc4)cc3)[C@H]2C1`, for which the max activity (at 19.5 µM unless noted) is 15.6%.

As to `O=C(Cc1cccnc1)N1CC(=O)N2[C@H](CO)[C@H](c3ccc(/C=C/c4ccccc4)cc3)[C@@H]2C1`, the max activity (at 19.5 µM unless noted) was -6.67% [at 10 µM].

Consider `COCC(=O)N1CC(=O)N2[C@H](CO)[C@@H](c3ccc(-c4ccccc4F)cc3)[C@H]2C1`, for which the max activity (at 19.5 µM unless noted) is 10.5% [at 0.3 µM].

As for `Cc1ccccc1-c1ccc([C@@H]2[C@H](CO)N3C(=O)CN(C(=O)c4ccncc4)C[C@@H]23)cc1`, the max activity (at 19.5 µM unless noted) is 13%.

For `COC(=O)/C=c1\sc2nc(=O)c(C)nn2c1=O`, the max activity (at 19.5 µM unless noted) is -11.2% [at 10 µM].

In the case of `COc1ccccc1-c1ccc(C2[C@@H]3CN(S(=O)(=O)c4ccc(C)cc4)C[C@H]2N3)cc1` (stereo partly drawn), under “at 19.5 µM unless noted”, the max activity was 22.8%.

Regarding `Cc1nc(N2CCCC2)nc2c1CCN(S(=O)(=O)c1ccccc1)CC2`, the max activity (at 19.5 µM unless noted) is -5.81% [at 10 µM].

`Cc1cccc(S(=O)(=O)N2CCc3nc(-c4cnn(C)c4)nc(NC4CC4)c3C2)c1`: the max activity (at 19.5 µM unless noted) was -22.6% [at 1.2 µM].

Take `COc1ccc(S(=O)(=O)N2CCC(c3nc4ccc(-c5ccncc5)cn4n3)CC2)cc1`: the max activity (at 19.5 µM unless noted) is -32.4% [at 10 µM].

In the case of `CC(C)(C)NC(=O)[C@@H]1CC2CCCCC2CN1C[C@@H](O)[C@H](Cc1ccccc1)NC(=O)[C@H](CC(N)=O)NC(=O)c1ccc2ccccc2n1` (stereo partly drawn), under “at 19.5 µM unless noted”, the max activity was -8.44%.

Regarding `CC/C(=C(\c1ccccc1)c1ccc(OCCN(C)C)cc1)c1ccccc1`, under “at 19.5 µM unless noted”, the max activity is 22.1%.

Take `CCCNC(=O)c1cc(-c2ccn(CC3CC3)n2)n2ccccc12`: the max activity (at 19.5 µM unless noted) was -19.1% [at 10 µM].

As for `Cc1ccc(-c2cc(O)c3c(c2)CN(C(=O)CCN2CCCO2)CCO3)s1`, the max activity (at 19.5 µM unless noted) is 12.4% [at 10 µM].

On to `N#Cc1ccc(-c2ccc([C@@H]3[C@@H](CO)N4C(=O)CNC[C@H]34)cc2)cc1`, for which the max activity (at 19.5 µM unless noted) is 33.8%.

`O=C1CNC[C@@H]2[C@H](c3ccc(C#Cc4cccnc4)cc3)[C@H](CO)N12`: the max activity (at 19.5 µM unless noted) is 16.3%.

`O=S1(=O)c2ccccc2C2(CCN(CC3CC3)C2)N1Cc1ccc(F)cc1` (stereo not drawn): the max activity (at 19.5 µM unless noted) is 13.7%.

In the case of `CC(C)n1c(C(=O)Nc2cccc(F)c2)nc2c1CCN(Cc1ccccc1)C2`, where the note is “at 19.5 µM unless noted”, the max activity is -15.6% [at 10 µM].

On to `CN(Cc1ccccn1)C(=O)C1=NOC2(CCN(S(=O)(=O)c3cccc(F)c3)C2)C1` (stereo not drawn), for which the max activity (at 19.5 µM unless noted) is -20.7% [at 10 µM].

Turning to `CCC(=O)N1CC(=O)N2[C@H](CO)[C@H](c3ccc(C#CCC(C)C)cc3)[C@H]2C1`, the max activity (at 19.5 µM unless noted) is 13.7%.

As for `O=C1CNC[C@@H]2[C@H](c3ccc(C#Cc4cccnc4)cc3)[C@@H](CO)N12`, under “at 19.5 µM unless noted”, the max activity is -12.5% [at 0.16 µM].

Turning to `COC1CCCC(C(=O)N2CCC3(CC2)C(=O)Nc2ccc(-c4ccc(C(C)=O)cc4)cc23)C1` (stereo not drawn), the max activity (at 19.5 µM unless noted) is -15.4% [at 10 µM].

For the compound `CC(C)CC#Cc1ccc([C@H]2[C@H]3CN(C(=O)Nc4cc(F)ccc4F)CC(=O)N3[C@H]2CO)cc1`, the max activity (at 19.5 µM unless noted) was 31.4%.

`CC(C)CC#Cc1ccc([C@@H]2[C@H](CO)N3C(=O)CN(C(=O)c4cccc(F)c4)C[C@@H]23)cc1`: the max activity (at 19.5 µM unless noted) was 12.3% [at 1.2 µM].

Take `CC(C)CC#Cc1ccc([C@H]2[C@@H](CO)N3C(=O)CN(C(=O)c4cccc(F)c4)C[C@H]23)cc1`: the max activity (at 19.5 µM unless noted) was 19.6%.

`CC(C)CC#Cc1ccc([C@H]2[C@@H](CO)N3C(=O)CN(C(=O)Nc4cc(F)ccc4F)C[C@H]23)cc1`: under “at 19.5 µM unless noted”, the max activity is 17.1%.
